# According to the supplement of paper PMC13380429:
# Unmarked numbers belong to inactive results.
# Tested on: Vero E6 infected with SARS-CoV-2
# Experiment: inhibition of SARS-CoV-2 cytopathic effect; higher = more antiviral protection, active = above 15
# Settings: 48 h
Compound,inhibition of SARS-CoV-2 cytopathic effect (1 nM),inhibition of SARS-CoV-2 cytopathic effect (8.33 nM),inhibition of SARS-CoV-2 cytopathic effect (100 nM),inhibition of SARS-CoV-2 cytopathic effect (833.33 nM),inhibition of SARS-CoV-2 cytopathic effect (10000 nM)
O=c1c(O[C@@H]2O[C@H](CO)[C@H](O)[C@H](O)[C@H]2O)c(-c2ccc(O)c(O)c2)oc2cc(O)cc(O)c12 [hyperin],0.95%,2.27%,-0.59%,-1.62%,0.59%
C[Se]C[C@H](N)C(=O)O [Se-methylselenocysteine],2.05%,1.18%,0.23%,0.93%,1.8%
CC[C@@H]1/C=C(\C)C[C@H](C)C[C@H](OC)[C@H]2O[C@@](O)(C(=O)C(=O)N3CCCC[C@H]3C(=O)O[C@H](/C(C)=C/[C@@H]3CC[C@@H](O)[C@H](OC)C3)[C@H](C)[C@@H](O)CC1=O)[C@H](C)C[C@@H]2OC [ascomycin],1.02%,2.65%,2.8%,2.76%,1.33%
COc1cc2c(NC3CCN(CC4CCCCC4)CC3)nc(N3CCCN(C(C)C)CC3)nc2cc1OCCCN1CCCCC1,0.74%,-1.71%,-3.06%,0.36%,-20.7%
COC[C@@H](c1ccc(C(F)(F)F)cc1)N1CCN(C2(C)CCN(C(=O)c3c(C)ncnc3C)CC2)C[C@@H]1C [vicriviroc],-0.96%,-0.11%,-0.52%,0.02%,-0.9%
COC(=O)C[C@](O)(CCC(C)(C)O)C(=O)O[C@@H]1C(OC)=C[C@]23CCCN2CCc2cc4c(cc2[C@H]13)OCO4 [harringtonine],1.51%,0.45%,-10.7%,19.9% (active),-9.74%
N#Cc1cnc2c(Cl)cc(NCc3cn(CCN4CCCCCC4)nn3)cc2c1Nc1ccc(F)c(Cl)c1 [cot-inhibitor-1],-0.74%,2.31%,-0.11%,-2.18%,-14%
CNCCC(Oc1ccc(C(F)(F)F)cc1)c1ccccc1 (stereo not given) [fluoxetine],-10.3%,0.27%,-2.53%,-3.36%,-9.56%
CCn1cc(C(=O)O)c(=O)c2cnc(N3CCNCC3)nc21 [pipemidic-acid],0.65%,2.63%,1.17%,-0.86%,1.68%
COc1nc(C)cnc1NS(=O)(=O)c1cccnc1-c1ccc(-c2nnco2)cc1 [zibotentan],-2.02%,-0.17%,-0.98%,-3.56%,-1.47%
Cl/C(=C\n1cncn1)c1ccc(Cl)cc1Cl [loreclezole],0.42%,-1.72%,-2.63%,-0.72%,-1.41%
O=C(O)CCCC[C@@H]1CCSS1 [thioctic-acid],0.04%,-0.43%,-1.56%,1.13%,-3.32%
CC(=O)C1=C(O)C=C2Oc3c(C(C)=O)c(O)c(C)c(O)c3C2(C)C1=O (stereo not drawn) [usniacin-(+)],3.22%,2.31%,0.43%,-1.14%,-4.03%
CCOC(=O)CCC(=O)O[C@H]1[C@H](O[C@@H]2[C@@H](C)[C@H](O[C@H]3C[C@@](C)(OC)[C@@H](O)[C@H](C)O3)[C@@H](C)C(=O)O[C@H](CC)[C@@](C)(O)[C@H](O)[C@@H](C)C(=O)[C@H](C)C[C@@]2(C)O)O[C@H](C)C[C@@H]1N(C)C [erythromycin-ethylsuccinate],0.01%,0.11%,0.57%,0.29%,-0.24%
Nc1nccc(Oc2ccc(NC(=O)c3c[nH]cc(-c4ccc(F)cc4)c3=O)cc2F)c1Cl [metatinib],0.06%,0.76%,0.97%,4.29%,-2.56%
COc1cc2c(cc1OC)CN(C(=O)[C@@H](NCc1ccncc1)C(C)(C)C)CC2,2.06%,3.28%,2.93%,1.04%,1.19%
O=C1NC(=O)C(c2ccccc2[N+](=O)[O-])=C1Nc1ccc(O)c(Cl)c1,-2.14%,-1.36%,-2.09%,1.29%,6.31%
Cc1sc2c(c1C)C(c1ccc(Cl)cc1)=N[C@@H](CC(=O)Nc1ccc(OCCOCCOCCOCCNc3cccc4c3C(=O)N(C3CCC(=O)NC3=O)C4=O)cc1)c1nnc(C)n1-2 (stereo not given in full),-0.01%,-1.32%,-2.57%,1.39%,-3.1%
C[C@@H](C1=C(CCN(C)C)Cc2ccccc21)c1ccccn1 (racemic) [dimetindene],-0.06%,0.69%,0.085%,1.68%,1.16%

Compound,inhibition of SARS-CoV-2 cytopathic effect (1 nM),inhibition of SARS-CoV-2 cytopathic effect (8.33 nM),inhibition of SARS-CoV-2 cytopathic effect (100 nM),inhibition of SARS-CoV-2 cytopathic effect (833.33 nM),inhibition of SARS-CoV-2 cytopathic effect (10000 nM)
CC/C(=C(/c1ccc(OCCN(C)C)cc1)c1cccc(O)c1)c1ccccc1 [droloxifene],0.66%,-1.2%,1.69%,0.64%,34.5% (active)
O=C1C(O)=C([C@H]2CC[C@H](c3ccc(Cl)cc3)CC2)C(=O)c2ccccc21 [atovaquone],0.09%,-1.67%,-3.09%,-1.77%,-9.21%
CC1(C)CC(=O)C(C2C3=C(CC(C)(C)CC3=O)Oc3ccccc32)C(=O)C1 (stereo not given),-0.63%,0.77%,-0.14%,1.93%,-2.4%
CCCOCCn1c(=O)c(N2CCN(CCO)CC2)nc2cnc(-c3ccc(OC)nc3)cc21,0.37%,0.25%,-0.91%,-1.66%,-1.9%
Cc1ccc(C(=O)C(C)CN2CCCCC2)cc1 (stereo not given) [tolperisone],-0.13%,-1.26%,-0.59%,-1.06%,0.32%
c1ccc(CNc2ncnc3[nH]cnc23)cc1 [6-benzylaminopurine],0.87%,0.37%,-1.53%,-1.37%,-1.09%
COc1cc2c(Oc3ccc(NC(=O)C4(C(=O)Nc5ccc(F)cc5)CC4)cc3F)ccnc2cc1OCCCN1CCOCC1 [foretinib],-0.07%,-1.17%,2.06%,-5.86%,-22.4%
O=C(O)CCCCN(CCc1ccccc1OCc1ccc(CCc2ccccc2)cc1)Cc1ccc(C(=O)O)cc1 [cinaciguat],1.27%,2.69%,2.55%,2.26%,-3.15%
COc1cccc(N(C)C(=S)Oc2ccc3c(c2)CCCC3)n1 [liranaftate],-2.95%,1.62%,0.18%,-0.32%,1.9%
Cc1noc(NS(=O)(=O)c2cccc3c(N(C)C)cccc23)c1C,0.18%,0.76%,0.03%,1.44%,0.04%
NS(=O)(=O)NCCNc1nonc1/C(=N/O)Nc1ccc(F)c(Br)c1,-1.72%,-0.99%,-3.11%,3.1%,-1.01%
O=c1n(CC2CO2)c(=O)n(CC2CO2)c(=O)n1CC1CO1 (stereo not given) [teroxirone],-1.74%,-0.65%,0.11%,0.34%,9.05%
NNc1nncc2ccccc12 [hydralazine],0.09%,0.28%,-1.28%,-0.12%,0.87%
O=c1ccc2cc(O[C@@H]3O[C@H](CO)[C@@H](O)[C@H](O)[C@H]3O)c(O)cc2o1 [esculin],-1.01%,-0.49%,-1.32%,-1.49%,-0.95%
CCOC(=O)NNc1nncc2ccccc12 [todralazine],2.18%,1.04%,0.33%,0.99%,-0.55%
O=C(NCCN1CCOCC1)c1ccc(Cl)cc1 [moclobemide],1.23%,2.39%,0.11%,-2.19%,-0.2%
COC(c1ccccc1)(c1ccccc1)[C@H](Oc1nc(C)cc(C)n1)C(=O)O [ambrisentan],-4.05%,-0.7%,-1.38%,-0.18%,-3.02%
O=C1CNC(=O)CN1 [piperazinedione],-1.5%,-0.79%,-1.97%,-2.42%,-2.4%
